# Bioassay records: PubChem BioAssay, several laboratories
# Measles CPE = protection of cells from measles virus. Measles virus-infected cells, CPE protection, absorbance. protection (pct of control), % at 4 µM. 140,000 compounds, 1.5% hits; in the data active = protection mostly above about 24%, no sharp cut-off; inactive = mostly below about 26%
# PTPN22 act = activators of human LYP (PTPN22) phosphatase. AID 697. 96,000 compounds, 0.11% hits. Q9Y2R2. recombinant LYP, DiFMUP fluorescence; 0 = plate median, 100 = signal doubled. activation, % at 2 µM;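 active = activation at 2 µM above a set limit, the mean plus 5 SD, cut at about 37% in these data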
# sEH activator = activators of human soluble epoxide hydrolase. purified human sEH enzymatic activity, activator screen. 91,000 compounds, 0.04% hits. AID 717. P34913. activation, % at 2 µM; in the data active = activation above about 37%
# Target sequence (P34913 whole entry, looked up): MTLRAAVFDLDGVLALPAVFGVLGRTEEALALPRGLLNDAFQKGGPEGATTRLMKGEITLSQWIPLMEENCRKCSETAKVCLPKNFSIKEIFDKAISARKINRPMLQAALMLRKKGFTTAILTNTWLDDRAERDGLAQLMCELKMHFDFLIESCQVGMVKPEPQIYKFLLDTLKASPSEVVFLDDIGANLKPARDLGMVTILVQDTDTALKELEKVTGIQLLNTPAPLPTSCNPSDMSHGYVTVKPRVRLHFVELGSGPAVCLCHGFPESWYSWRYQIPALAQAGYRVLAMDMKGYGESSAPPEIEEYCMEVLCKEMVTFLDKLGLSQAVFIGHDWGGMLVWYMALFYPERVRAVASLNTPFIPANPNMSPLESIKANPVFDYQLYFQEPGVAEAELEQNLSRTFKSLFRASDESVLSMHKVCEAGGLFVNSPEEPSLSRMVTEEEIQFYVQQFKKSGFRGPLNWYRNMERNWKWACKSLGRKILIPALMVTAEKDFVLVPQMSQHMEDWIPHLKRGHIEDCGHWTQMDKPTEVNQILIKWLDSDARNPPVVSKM
# sEH inh = inhibitors of human soluble epoxide hydrolase; inhibition, % at 2 µM; P34913; 91,000 compounds, 0.34% hits; recombinant human sEH enzymatic activity assay; in the data active = inhibition above about 80%
# PTPN22 inh 2 = LYP (human) phosphatase inhibition; Q9Y2R2; recombinant LYP catalytic domain, DiFMUP fluorescence; inhibition, % at 2 µM; 96,000 compounds, 0.21% hits;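 active = inhibition at 2 µM at or above a set limit, the screen mean plus 3 SD, cut at about 24% in these data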;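 also: 0% = DMSO with enzyme and 100% = enzyme fully blocked by orthovanadate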
# Starred values were filed as active, the others as inactive; . = not tested or not shown. Shown are actives, neighbours in structure and some others; about 1.7% of the full set was active somewhere.
SMILES,Measles CPE,PTPN22 act,sEH activator,sEH inh,PTPN22 inh 2
O=C(NNC(=O)c1cc(-c2ccccc2)n(-c2ccccc2)n1)c1cccc([N+](=O)[O-])c1,8.3,.,.,.,.
Cc1ccc(NC(=O)c2scc3c2CCCC3)cc1,20.4,.,.,.,.
Cc1cc2nc3c(c(=O)n2[nH]1)CCCC3,19.6,-2.1,37.3*,-34.0,3.7
O=C(NC(=S)NCc1ccccc1)c1ccc2c(c1)OCO2,30.9*,.,.,.,.
Clc1ccc(-c2nc3ccccc3n2OCc2ccccc2)cc1,39.2*,-3.5,-4.4,1.8,2.6
C=CCSc1ncccc1C(=O)NCc1ccccc1,79.8*,-8.5,8.4,-7.7,7.4
O=c1ccc2ccc(Oc3ccc([N+](=O)[O-])cc3[N+](=O)[O-])cc2o1,9.0,.,.,.,.
O=C(NC(=S)Nc1ncc(Br)cc1Br)c1cncc(Br)c1,39.8*,-2.3,-1.9,3.8,4.6
CC(CC(=O)Nc1ccc(C(N)=O)cc1)c1ccccc1 (stereo unspecified),29.1*,.,.,.,.
O=c1c(-c2ccnn2-c2ccc(F)cc2)cnc2n1CCS2,10.8,5.3,-1.0,1.0,-4.1
COC(=O)c1c(NC(=O)CN2CCN(c3ccccc3OC)CC2)c2c(C)cccc2n1C,12.3,1.5,7.3,-7.8,-3.5
COc1ccc(C(NC(=O)CNC(C)=O)C(=O)Nc2ccc(C(C)C)cc2)cc1 (stereo unspecified),42.9*,2.7,19.2,-22.8,-4.8
Cc1nc(-c2coc3c(CN(C)C)c(O)ccc3c2=O)cs1,34.8*,0.5,-49.8,49.1,1.2
COc1ccc(S(=O)(=O)N2C3CCC2CC(NC(=O)NC2CCCCC2)C3)cc1 (stereo unspecified),2.8,2.6,-97.6,97.6*,-0.6
C/C=C/C(=O)OCC(=O)Nc1cc([N+](=O)[O-])ccc1Cl,5.2,.,.,.,.
CCCc1cc(-c2[nH]ncc2-c2ccc3c(c2)OCCCO3)c(O)cc1OC,11.8,-0.1,-4.1,3.6,2.4
COc1ccc(C)cc1N(C(=O)c1ccccc1F)c1nc2ccccc2s1,11.6,.,.,.,.
Cc1noc(C)c1C1(O)CCCCCCCCCCC1,5.8,.,.,.,.
CCOc1ccc(NC(=O)NCCCSC2CCCCC2)cc1,17.9,7.3,-85.5,85.3*,-5.1
COc1c(F)c(F)c(C(=O)Nc2ccc(N3CCN(Cc4ccccc4)CC3)cc2)c(F)c1F,5.5,5.0,-28.3,29.6,-1.9
COC(=O)c1ccc2[nH]c(C)c(CN3CCCC3)c(=O)c2c1,48.2*,.,.,.,.
Cc1nn(-c2ccccc2)c(N2CCCCC2)c1/C=N/O,54.2*,1.3,13.7,-14.2,-3.3
Cc1cccc(-n2ccnc2SCC(=O)Nc2cc(C)on2)c1,30.3*,-7.4,6.5,-9.2,9.7
CC(C)C12CN3CC(C(C)C)(CN(C1)C3c1ccccc1)C2O (stereo unspecified),9.9,1.2,38.8*,-40.5,-0.7
CCOc1ccc(NC(=O)NCCN2C(C)CCCC2C)cc1 (stereo unspecified),5.0,2.0,3.3,-1.9,-2.1
SMILES,Measles CPE,PTPN22 act,sEH activator,sEH inh,PTPN22 inh 2
O=C(Nc1ccccc1C(=O)Nc1ccc2c(c1)OCO2)c1ccco1,24.9*,3.5,9.4,-5.7,-1.3
O=C(NCCN1CCOCC1)c1cc(-c2ccc(Br)cc2)on1,12.2,1.1,7.7,-7.4,-2.8
Cc1c(-c2ccccc2)oc2c(C(=O)N3CCN(c4ccc([N+](=O)[O-])cc4)CC3)cccc2c1=O,15.1,.,.,.,.
Cc1ccc2[nH]c(=O)c(N3CCOCC3)c(-c3ccccc3)c2c1,77.6*,-8.5,-6.6,3.4,8.0
COc1ccc(C(=O)C(OC(=O)CNC(=O)c2ccco2)c2ccccc2)cc1 (stereo unspecified),53.1*,5.3,9.6,-10.9,-4.7
CCC(C)NC(=O)CSC1=Nc2ccccc2C2=NC(CC(=O)NCc3ccc(F)cc3)C(=O)N12 (stereo unspecified),3.0,3.4,-2.5,2.2,-4.6
CCOc1ccc(NC(=O)Cn2nnc(-c3ccccc3F)n2)cc1,14.0,-10.8,-20.8,20.9,7.4
CC(C)c1ccc(NC(=S)NCCc2c[nH]c3ccccc23)cc1,2.2,.,.,.,.
Cc1ccc(SC(C)C(=O)Nc2cccc(N(C)S(C)(=O)=O)c2)cc1 (stereo unspecified),32.9*,1.9,8.5,-6.4,-4.7
N#CCC(CNc1ncc(C(F)(F)F)cc1Cl)OC(=O)c1cccc([N+](=O)[O-])c1 (stereo unspecified),7.7,0.3,-11.8,13.8,3.0
CSc1cccc(NC(=O)Nc2ccc(Cl)cc2)c1,5.8,17.7,-82.5,82.3*,-14.8
COc1ccc(OC)c(/C=N/NC(=O)c2ccc(Cn3cc([N+](=O)[O-])cn3)o2)c1,7.5,.,.,.,.
O=C(NCc1ccco1)c1ccc2nc3sc4c(c3c(=O)n2c1)CCCC4,3.4,-26.5,3.2,-5.7,24.8*
CCN(CC)C(=O)n1cnc(-c2ccccc2)c1-c1ccccc1,5.2,.,.,.,.
O=C(CNC(=O)c1ccccc1)OC(C(=O)c1ccccc1)c1ccccc1 (stereo unspecified),10.9,.,.,.,.
CCc1c(C)nc2[nH]nc(NC(=O)C(F)(F)F)n2c1=O,51.0*,9.5,-7.8,7.5,-9.9
Cc1ccc(-c2csc(NC(=O)c3ccc4c(=O)n5c(nc4c3)CCCCC5)n2)cc1,55.9*,.,.,.,.
CCOC(=O)c1c(NC(=O)C2COc3ccccc3O2)sc(C(C)=O)c1C (stereo unspecified),36.6,-13.5,13.9,-11.4,16.0
COc1cc(OC)cc(C(=O)Nn2cc(C(=O)Nc3ccc(F)cc3F)c3ccccc3c2=O)c1,11.0,.,.,.,.
CC(Sc1nnc(C(F)(F)F)n1C)C(=O)NC(N)=O (stereo unspecified),60.4*,3.9,-8.0,8.5,-0.3
Cc1ccc(C(=O)NNC(=O)c2cccc(S(=O)(=O)N3CCN(c4ccccc4)CC3)c2)cc1,4.4,.,.,.,.
Cc1c(O)c2c3c(cccc3c1O)C(=O)N(c1ccccc1)C2=O,18.5,.,.,.,.
Cc1scc(C(=O)Nn2cnnc2)c1-c1ccccc1,41.4*,4.7,1.5,-0.2,-7.6
Cc1ccc(-c2[nH]n3c(=O)c4c(nc3c2C)CCCC4)cc1,31.0*,4.0,-6.0,4.2,-5.3
CCCCN1C(=O)C(O)(CC(=O)c2c(C)n[nH]c2C)c2cc(Br)ccc21 (stereo unspecified),73.0*,7.2,13.0,-15.1,-8.6
SMILES,Measles CPE,PTPN22 act,sEH activator,sEH inh,PTPN22 inh 2
C=CCSc1nnc2c(n1)OC(c1c(C)[nH]n(-c3ccccc3)c1=O)Nc1ccccc1-2 (stereo unspecified),16.4,5.3,-11.0,9.4,-1.5
N=c1c(-c2nc3ccccc3[nH]2)cc(C(=O)c2cccs2)nn1-c1ccc(Cl)cc1,.,-6.3,-5.3,9.3,4.6
CC(C)C(=O)Nc1cc(S(=O)(=O)Nc2ccc(Cl)cc2)ccc1Cl,44.6*,.,.,.,.
O=c1c(/C=N/Nc2ccccc2)c(Sc2nnnn2-c2ccccc2)nc2ccccn12,11.1,-22.6,0.5,-2.5,24.0*
COc1ccc(NC(=O)C(c2cc3c(cc2[N+](=O)[O-])OCO3)N(C)c2ccccc2)cc1 (stereo unspecified),7.5,.,.,.,.
O=C(Nc1ccccc1)C(=O)Nc1ccccn1,26.5*,1.7,0.2,2.7,0.8
CCN(CC)S(=O)(=O)c1ccc(N2CCOCC2)c(NC(=O)c2c3c(nc4ccccc24)CCC3)c1,6.5,.,.,.,.
CC(/C=N/n1c(C2CCCCC2)n[nH]c1=S)=C\c1ccccc1,4.5,-22.9,-10.1,8.5,25.6*
CCCCOC(=O)N/N=C/C=C/c1ccccc1,6.1,.,.,.,.
COCCCN1CN(Cc2ccccc2)CNC1=S,3.8,.,.,.,.
